Laboratory results taken from PubChem BioAssay (EPA / NIEHS).
Activity calls are given as the source filed them. The calls were made as follows: active = hit-call score of the fitted dose curve at least 0.9, where 1 is the maximum; inactive = score below 0.9.

Test: CEETOX_H295R_ANDR: CeeTox H295R High-throughput Steroidogenesis Assay for Androstenedione (ANDR) (AID 2283436)
Conditions: actives raise or lower the signal
Outline: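 H295R human adrenal cells (passages ≤10) were exposed to test chemicals for 48 h; androstenedione in medium was MTBE-extracted and quantified by HPLC-MS/MS against a 7-point standard curve. Bidirectional fitting used DMSO as baseline.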
For `CCC(=O)Nc1ccc(Cl)c(Cl)c1`, the AC50 was 3890 nM (active).
With `CNC(=O)ON=C(SC)C(=O)N(C)C` the outcome was “inactive”.
With `CCOC(=O)COc1cc(-c2nn(C)c(OC(F)F)c2Cl)c(F)cc1Cl` the outcome was “inactive”.

Test: CEETOX_H295R_CORTISOL: CeeTox H295R High-throughput Steroidogenesis Assay for Cortisol (AID 2283438);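 also: cortisol secreted into medium quantified by LC-MS/MS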
Conditions: actives raise or lower the signal
Outline: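 Human adrenocortical H295R cells (passage ≤10) received test chemicals for 48 h after forskolin priming. Secreted cortisol was measured by LC-MS/MS.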
For `CCNc1nc(Cl)nc(NC(C)(C)C#N)n1`, the outcome was “inactive”.
For `CCOP(=S)(OCC)Oc1ccc([N+](=O)[O-])cc1`, the AC50 was 1930 nM (active).
In the case of `FC(F)C(F)(F)OCC(Cn1cncn1)c1ccc(Cl)cc1Cl` (stereo not given), the outcome is reported as “inactive”.
In the case of `C#CC(C)(C)NC(=O)c1cc(Cl)cc(Cl)c1`, the outcome is reported as “inactive”.
For `COP(=O)(NC(C)=O)SC` (stereo not given), the outcome was “inactive”.
With `CCOP(=S)(OCC)Oc1cc(C)nc(C(C)C)n1` the AC50 was 50000 nM (active).
With `O=C(O)c1cc(Oc2ccc(C(F)(F)F)cc2Cl)ccc1[N+](=O)[O-]` the outcome was “inactive”.
In the case of `CCOP(=S)(OCC)Oc1ccc2c(C)c(Cl)c(=O)oc2c1`, the outcome is reported as “inactive”.
With `CNC(=O)ON=C(C)SC` the outcome was “inactive”.
With `CCCCN(CC)c1c([N+](=O)[O-])cc(C(F)(F)F)cc1[N+](=O)[O-]` the outcome was “inactive”.
For `CCOC(=O)COc1cc(-c2nn(C)c(OC(F)F)c2Cl)c(F)cc1Cl`, the outcome was “inactive”.

Test: CEETOX_H295R_DOC: CeeTox H295R High-throughput Steroidogenesis Assay for DOC (AID 2283439)
Conditions: actives raise or lower the signal
Outline: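 Secreted DOC was quantified from H295R media by HPLC-MS/MS after 48 h chemical exposure following 48 h forskolin (10 uM) prestimulation. Values were fitted in both directions relative to DMSO, the negative control and baseline.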
With `CCNc1nc(Cl)nc(NC(C)(C)C#N)n1` the outcome was “inactive”.
For `CCOP(=S)(OCC)Oc1ccc([N+](=O)[O-])cc1`, the AC50 was 775 nM (active).
For `FC(F)C(F)(F)OCC(Cn1cncn1)c1ccc(Cl)cc1Cl` (stereo not given), the outcome was “inactive”.
In the case of `C#CC(C)(C)NC(=O)c1cc(Cl)cc(Cl)c1`, the AC50 is reported as 7450 nM (active).
For `COP(=O)(NC(C)=O)SC` (stereo not given), the outcome was “inactive”.
With `CCOP(=S)(OCC)Oc1cc(C)nc(C(C)C)n1` the outcome was “inactive”.
For `O=C(O)c1cc(Oc2ccc(C(F)(F)F)cc2Cl)ccc1[N+](=O)[O-]`, the outcome was “inactive”.
With `CCOP(=S)(OCC)Oc1ccc2c(C)c(Cl)c(=O)oc2c1` the AC50 was 1230 nM (active).
In the case of `CNC(=O)ON=C(C)SC`, the outcome is reported as “inactive”.
For `CCCCN(CC)c1c([N+](=O)[O-])cc(C(F)(F)F)cc1[N+](=O)[O-]`, the outcome was “inactive”.
With `CCOC(=O)COc1cc(-c2nn(C)c(OC(F)F)c2Cl)c(F)cc1Cl` the outcome was “inactive”.
